SW480 rerep: DNA re-replication induction in SW480 cells. SW480 DNA re-replication, Hoechst DNA content imaging, 48 h. Potency, µM (highest dose often 46.1 µM), without a hit: at the top dose re-replication activation, actives largely listed as activators. 340,000 tested, 1.8% active; also: % of control where 0% means no effect; nearly all actives have a fitted effect of over 55% in size
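Readout is total intensity of Hoechst-stained nuclei, excited at 405 nm and collected at 500-530 nm. Compound treatment lasted 48 hr at 37 C in 5% CO2 before staining.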
PINK1 modulator: PINK1 expression modulation; PINK1 immunofluorescence, high-content cytometry, 24 h; Potency, µM (top dose mostly 76.6 µM), for inactives: top-dose activation (PINK1 increase), actives largely listed as activators; 410,000 tested, 0.2% active; AID 624263; active = well fitted activation curve with a large enough effect; inconclusive = small, poorly fitted or top-dose-only effect; cell line not stated here; also: % of control where 0% means no effect; nearly all actives have a fitted effect of over 65% in size
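Measures PINK1 amount and localization on or inside mitochondria by immunofluorescence. Stable cells get compounds at 5 concentrations for 24 hours before fixation and staining; CCCP controls included.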
KB-3-1 cytotox: kills parental KB-3-1 adenocarcinoma cells; KB-3-1 viability, CellTiter-Glo ATP luminescence, 72 h; Potency, µM (doses to about 46.1 µM), usual class: cytotoxic; 400,000 tested, 1.4% active; AID 1347075; also: % is scaled to controls: 0 for no effect and ±100 for the full control effect; nearly all actives have a fitted effect of over 60% in size
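72 h, 37 °C compound treatment of KB-3-1 parental cells; CellTiter-Glo added, 10 min, luminescence read. Data corrected against DMSO-only plates and normalized before curve fitting.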
MCF10A rerep: induces DNA re-replication in MCF 10a normal breast cells; AID 624296; 350,000 tested, 2.9% active; Potency, µM (highest dose often 46.1 µM), for inactives: top-dose activity, positive = re-replication, usual class: activators; MCF 10A DNA re-replication, Hoechst nuclear intensity, 48 h; also: % of control where 0% means no effect; nearly all actives have a fitted effect of over 50% in size
KB-V1 cytotox: KB-V1 MDR subline cytotoxicity | AID 1347076 | 400,000 tested, 3.4% active | Potency, µM (doses to about 46.1 µM), most hits filed as cytotoxic | KB-V1 MDR cells viability, CellTiter-Glo, 72 h; also: % is scaled to controls: 0 for no effect and ±100 for the full control effect; nearly all actives have a fitted effect of over 60% in size
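Cytotoxicity via CellTiter-Glo luminescence after 72 h compound exposure at 37 degrees C. Cells: drug-selected KB-V1 line, DMEM phenol-red free plus 10% FBS. Compounds tested at multiple concentrations; normalized data fitted to concentration-effect curves.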
The depositor's hits bear a star; i = inactive; ? = inconclusive; / = not tested or not shown; ! = not confirmed by another sample; [ ] = dose if it differs, or a comment. Rows were chosen to be rich in hits. Some 6.7% of all compounds tested hit in one or more screens of this group. Unless noted, calls follow the shape of the dose curve; as a rule, active = well fitted curve in the direction sought with a large enough effect; inconclusive = small, poorly fitted or top-dose-only effect, or another doubt; inactive = no such curve, though single readings can be large; an effect the other way counts as inactive or inconclusive. Potency is read from the fitted curve at half-maximal effect.

SMILES	SW480 rerep	PINK1 modulator	KB-3-1 cytotox	MCF10A rerep	KB-V1 cytotox
COc1ccc(CN2C(=O)C(C)Nc3ncnc(N4CCc5ccccc5C4)c32)cc1 (stereo not drawn)	/	1.9%	2.31µM*	/	?
COc1cc(NC(=O)c2ccccc2Cl)c2ncccc2c1	?	6.0%	?	4.61µM*	?
Fc1ccc(Nc2c3c(nc4nncn24)CCC3)cc1	/	-0.6%	/	/	/
COc1ccc2[nH]c3c(C)c4ccncc4c(C)c3c2c1	-7.0%	-1.3%	18.4µM*	-45.2%	8.2µM*
CC(C)OC(=O)N(C)C[C@@H]1OCc2cn(nn2)CCCC(=O)N([C@@H](C)CO)C[C@H]1C	/	2.3%	?	/	i
NC(=O)c1ccc(SCC(=O)OCC(=O)NCc2cccs2)c([N+](=O)[O-])c1	-1.0%	1.7%	i	21.1%	i
CCNC(=S)/N=C(\N)Nc1nc(C)c2cc(C)ccc2n1	6.4%	4.1%	?	6.3%	9.2µM*
CCC1=Nc2cc(C(=O)NCc3ccccc3OC)ccc2Sc2ccc(Cl)cc21	/	-0.1%	/	/	/
COc1cc(/C=N/NC(=O)c2ccc(-c3ccccc3)cc2)cc(OC)c1OC	9.2µM*	3.3%	i	21.4%	i
O=C(Nc1ccc(CN2CCCCC2)cc1)c1sc2ccccc2c1Cl	?	8.3%	i	?	i
CC(C)Cc1ccc(C(C)CC2=CCC(CN(C)C)C2=O)cc1 (stereo not drawn)	?	-2.0%	?	6.51µM*	?
CC1C(=O)N2CCCc3cc(S(=O)(=O)N(C)CCC#N)cc1c32 (stereo not drawn)	-0.5%	1.8%	i	-4.2%	i
Cc1ccc(S(=O)(=O)NC(C)(C)CN2CCNCC2)cc1	20.6µM*	0.7%	i	?	i
O=C(C=Cc1cccc(Cl)c1)c1ccccc1	14.6µM*	-4.6%	?	18.4µM*	?
Cc1cccc(NC(=O)CN2CCN(C(=O)C(C)Oc3ccc(C#N)cc3)CC2)c1C (stereo not drawn)	1.2%	2.7%	i	6.8%	i
CNC(=S)NCc1ccc2[nH]c3c(c2c1)CCCC3	0.9%	1.4%	i	-4.5%	?
COc1ccc(N2CCOCC2)c(NC(=O)COc2cccc(C)c2)c1	-3.6%	3.1%	i	-1.2%	13µM*
COc1c(-c2ccc(O)cc2)oc2cc(O)cc(O)c2c1=O	9.2%	1.9%	i	5.7%	i
N#Cc1cc2c(=O)n3ccccc3nc2n(-c2ccc(Cl)cc2)c1=O	?	14.7%	i	0.517µM*	i
O=C1C2C3c4ccccc4C(Br)(c4ccccc43)C2C(=O)N1c1ccccc1O (stereo not drawn)	18.4µM*	0.9%	i	-6.9%	i
COc1cc(Br)c(CC2c3cc(OC)c(OC)cc3CCN2C)cc1OC (stereo not drawn)	0.3%	-5.7%	i	-1.0%	20.6µM*
Cc1csc(NC(=O)c2sc3nc(-c4cccs4)ccc3c2N)n1	?	/	i	0.9%	20.6µM*
COCCNC(=O)[C@@H]1CCCN1C(=O)C1CCN(S(=O)(=O)c2ccc(C)cc2)CC1	-3.2%	2.3%	i	-0.5%	i
Cc1cccc(N2CCN(C(C(=O)NCc3ccccc3)c3ccco3)CC2)c1C (stereo not drawn)	/	/	i	/	?
CCOC(=O)c1snc2c(=O)[nH]cnc12	5.0%	-5.9%[38.3 µM]	i	?	i
SMILES	SW480 rerep	PINK1 modulator	KB-3-1 cytotox	MCF10A rerep	KB-V1 cytotox
NC(=O)c1ccccc1NC(=O)/C=C/c1cccc(Cl)c1	-14.8%	/	i	12.3%	i
CCCc1cc(=O)[nH]c(SCC(=O)Nc2sc(C(N)=O)c(C)c2C(=O)OCCOC)n1	11.2%	-0.6%	8.2µM*	-5.2%	?
O=[N+]([O-])c1ccccc1Nc1c2ccccc2nc2ccccc12	20.9%	3.1%	?	19.0%	i
COc1ccccc1NC(=S)N/N=C/c1cccc(C)c1	?	9.9%	14.6µM*	?	?
COC1=CC(=O)C=C(OC)C1(O)CC(C)=O	?	-0.3%	i	?	i
CCn1c(C)nc2cc(C(=O)N/N=C/c3cccc(OC)c3O)ccc21	1.64µM*	0.9%	i	?	?
CCc1ccc(CN(C)C(=O)c2cc(COc3cncc(Cl)c3)on2)cc1	/	1.7%	i	/	?
COCCCNC(=O)COc1ccc(S(=O)(=O)NCc2ccccc2)cc1Cl	-4.6%	1.6%	i	1.5%	20.6µM*
CCn1c2ccccc2c2nc3cc(C(=O)O)ccc3nc21	-19.7%	3.2%	i	?	?
O=C1c2oc3ccccc3c(=O)c2C(c2cccnc2)N1Cc1ccco1 (stereo not drawn)	-9.3%	-0.5%	i	16.8%	7.31µM*
COc1cc2c(cc1OC)C(C)N(C(C)=O)CC2 (stereo not drawn)	?	/	i	4.0%	i
CCCOc1ccc(OCCNC2CCCC2)cc1	-3.6%	0.7%	i	?	23.1µM*
COc1c(CC=C(C)C)c(O)cc2oc(=O)c3c4ccc(O)cc4oc3c12	?	4.7%	i	18.4µM*	?
CC(NCC(O)COc1ccccc1)C1COc2ccccc2O1 (stereo not drawn)	-5.9%	-1.9%	i	5.4%	i
O=S1(=O)N=C(Sc2ccc3c(c2)OCCO3)c2ccccc21	/	/	i	/	i
CCc1ccc(NC(=O)C(C)OC(=O)c2cc(=O)[nH]c3ccc(S(=O)(=O)Nc4ccc(F)cc4)cc23)cc1 (stereo not drawn)	8.6%	1.1%	i	20.6µM*	?
c1cncc(-c2nn3c(Cn4nnc5ccccc54)nnc3s2)c1	-2.1%	-0.5%[38.3 µM]	i	17.3%	?
CCC(=O)Nc1c(C#N)c2nc3ccccc3nc2n1-c1ccccc1C	-1.4%	2.0%	i	5.0%	i
COc1cccc(N2CCN(C(=O)c3ccc(CS(=O)c4ccc(C)cc4)o3)CC2)c1 (stereo not drawn)	?	3.8%	0.366µM*	?	?
Cc1ccc(-n2nc(C)c3c(C)cc(=O)n(CC(=O)Nc4cccc(C)c4C)c32)cc1	/	1.9%	i	/	i
COc1ccc(C2=Nn3c(nnc3-c3ccccc3Cl)SC2)cc1OC1CCOC1 (stereo not drawn)	?	13.8%	13µM*	?	?
